CHO-K1 Ca antag: counter-screen for M1 antagonists: effect in parental CHO-K1 cells | 360,000 compounds, 0.6% hits | inhibition, % at 3 µM | ATP-induced calcium, Fluo-8 fluorescence;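 active means inhibition above a per-plate cutoff, the plate's mean sample inhibition plus 3 SD, cut at about 24% in these data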;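 further: 0% = DMSO plus EC80 ATP and 100% = DMSO alone without ATP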
CHO-K1 Ca ag: nonselective activator or artifact in parental CHO-K1 cells; Fluo-8 calcium fluorescence; scaled to maximal ATP response, vehicle zero; activation, % at 3 µM; 360,000 compounds, 0.48% hits; AID 602248; in the data active means activation above about 15%;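 further: untransfected CHO-K1 host cells lacking M1 receptor as counterscreen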
M1 ag: human M1 muscarinic receptor agonism; P11229; CHO-K1 hM1, Fluo-8 calcium fluorescence, agonist mode; 0% DMSO, 100% acetylcholine EC100; activation, % at 3 µM; 360,000 compounds, 0.33% hits; AID 588814;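 active means activation above the run's mean compound activation plus 3 SD, cut at about 16% in these data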;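 further: peak over basal fluorescence ratio within a 140 s kinetic read after compound addition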
Target sequence (P11229 whole entry, looked up): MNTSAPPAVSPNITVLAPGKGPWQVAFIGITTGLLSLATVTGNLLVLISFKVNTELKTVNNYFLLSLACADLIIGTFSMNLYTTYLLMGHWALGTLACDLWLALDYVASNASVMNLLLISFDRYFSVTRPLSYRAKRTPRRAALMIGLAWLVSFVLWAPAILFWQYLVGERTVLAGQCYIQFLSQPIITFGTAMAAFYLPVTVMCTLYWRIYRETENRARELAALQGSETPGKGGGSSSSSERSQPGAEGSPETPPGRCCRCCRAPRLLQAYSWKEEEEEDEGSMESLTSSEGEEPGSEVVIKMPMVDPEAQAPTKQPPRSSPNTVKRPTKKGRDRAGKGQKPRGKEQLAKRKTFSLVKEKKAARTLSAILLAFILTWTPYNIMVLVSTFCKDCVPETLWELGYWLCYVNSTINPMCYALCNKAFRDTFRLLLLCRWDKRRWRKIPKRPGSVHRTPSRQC
CHO-K1 Ca PAM: M1 PAM counterscreen hit in parental CHO-K1 cells; AID 602247; ATP EC20, Fluo-8 calcium fluorescence; 0% at ATP EC20, 100% at ATP max; 360,000 compounds, 0.02% hits; activation, % at 3 µM;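 active means activation above the run cutoff, the mean activation of all test compounds plus 3 SD, cut at about 40% in these data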;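 further: peak over basal fluorescence ratio in a 140 s read after ATP addition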
M1 antag: blocks human M1 muscarinic receptor | 360,000 compounds, 1.3% hits | inhibition, % at 3 µM | CHO-K1 hM1, Fluo-8 calcium fluorescence, ACh EC80 antagonist;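 active means percent inhibition above its own plate's cutoff, namely the mean of that plate's compound wells plus 3 SD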;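 further: peak over basal fluorescence ratio during 140 s after agonist addition; 0% = ACh EC80 plus DMSO and 100% = DMSO alone without agonist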
CHRM1 PAM: human CHRM1 positive allosteric modulation; P11229; CHO-K1 hM1, Fluo-8 calcium fluorescence, ACh EC20; 0% = ACh EC20, 100% = maximal ACh; activation, % at 3 µM; 360,000 compounds, 0.088% hits; in the data active means activation above about 19%, passing the limit was not always enough
* = called active by the depositor; / = no result given. A selection: hits, their analogues and other compounds. The true share with any hit is near 2.3%.

SMILES	CHO-K1 Ca antag	CHO-K1 Ca ag	M1 ag	CHO-K1 Ca PAM	M1 antag	CHRM1 PAM
COCCNc1nc(NCc2cc(-c3ccc(OC)cc3)no2)c2sccc2n1	-6	9	-2	6	17	-18
COc1ccc(CNC(=O)CC2C[C@H](C(=O)N3CCCCC3)[C@@]3(C)c4[nH]c5ccccc5c4CCN3C2=O)cc1OC (some centres undefined)	-18	0	-4	21	-23	14
Cc1cc(N2CCCCCC2)nc2ccc(F)cc12	-8	0	31*	20	15	-15
O=C(C1CCN(c2nnc(N3CCCC3=O)s2)CC1)N1CCN(c2cccc(C(F)(F)F)c2)CC1	3	7	-2	0	77*	-24
CCCCCCn1cc(C(=O)O)c(=O)c2ccccc21	-3	0	32*	0	-4	-2
O=C(c1cccc(Cl)c1)N1CCN(Cc2ccc3c(c2)OCO3)CC1	-3	0	-6	0	-3	-2
OC(CSc1ccccc1)CN1CCN(c2cccc(Cl)c2)CC1 (centres undefined)	-12	2	25*	11	-8	-3
Cc1ccc(NC(=O)C2(c3ccccc3)CCOCC2)c([N+](=O)[O-])c1	3	2	-7	9	-4	4
Cc1cccn2c(=S)[nH]nc12	26*	0	0	-13	10	-4
CC(=O)c1ccc(OCCCN2CCCCC2)cc1	-9	0	-7	10	14	-20
CCOCCCn1c(SCC(=O)Nc2ccccc2)nc2ccccc2c1=O	35*	0	-6	-24	0	-2
N#C/C(=N\Nc1cccc(C(F)(F)F)c1)C(=O)c1ccsc1	18	12	4	4	22	-6
CCOC(=O)c1cc(-c2ccc(F)cc2)n(CC(=O)N2CCCC2)c1C	3	15*	-2	12	-6	5
c1ccc(-c2cc(CSc3nc4ccccc4[nH]3)on2)cc1	17	10	4	4	21*	-19
CC1(C(=O)NC2CCCCC2)CCC(=O)N1CC(F)(F)F (centres undefined)	12	1	-3	6	-5	3
O=C(NCCN1CCCCC1)c1ccco1	-7	0	-3	17	-32	0
CCCCOC(=O)Cn1c(=O)n(CC(=O)OCCCC)c2ccccc21	-6	0	-4	8	-4	1
Cc1ccc2c(c1)c(C)c(C)n2CC(O)CN1CCCCC1C (centres undefined)	1	0	-12	-4	-1	-3
C/C(=N\NC(=O)c1ccc(CSc2cccc3cccnc23)cc1)C1CCCCC1	4	0	52*	-8	-5	-2
Cc1ccc(C)c(NC(=O)Cn2nc(C(F)(F)F)cc2C2CC2)c1	-41	0	1	2	-20	26*
Cc1ccc(S(=O)(=O)NC(CC(C)C)C(=O)Oc2ccc3c4c(c(=O)oc3c2)CCC4)cc1 (centres undefined)	25*	3	-4	-12	43*	-19
COC(=O)C1CCN(S(=O)(=O)c2cn(C)c(=O)n(C)c2=O)CC1	-13	1	-1	31	-10	3
CC(N)c1csc(Nc2ncccn2)n1 (centres undefined)	25*	1	-4	-5	-2	0
C[C@@H]1O[C@H](C2CCCC2)Cc2[nH]c(=S)[nH]c(=O)c21	-20	1	/	17	/	/
Cc1ccccc1/C=N/NC(=O)c1cccnc1	-6	0	3	11	-34	27*
SMILES	CHO-K1 Ca antag	CHO-K1 Ca ag	M1 ag	CHO-K1 Ca PAM	M1 antag	CHRM1 PAM
O=C(NCc1ccccn1)Nc1cccc(F)c1	-2	1	0	-3	-6	4
CCC1CCCCN1Cc1ccc(CNC(=O)CCc2nnc3ccc(N4CCCCC4)nn23)o1 (centres undefined)	-10	0	-6	-13	43*	-17
CC(CN1CCCCC1)OC(=O)c1cc2ccccc2o1 (centres undefined)	-4	1	-5	10	37*	-17
CCOC(=O)C1CCN(c2ncnc3nc[nH]c23)CC1	14	0	0	9	-16	10
CC(CN1CCCC1)OC(=O)C(c1ccccc1)c1ccccc1 (centres undefined)	-9	1	-9	11	29	-22
O=C(c1cccc(C(F)(F)F)c1)N1CCC(O)(CS(=O)(=O)Cc2ccc(Cl)cc2)CC1	29*	0	0	-10	7	-5
CS(=O)(=O)N(CC(=O)Nc1cccc(Br)c1)Cc1ccccc1	-3	1	-3	14	-17	9
CCN1CCN(c2ccc(S(=O)(=O)N3CCOCC3)cc2NC(=O)c2ccccc2SC)CC1	9	0	24*	-7	-10	0
CC(=O)n1c(-c2ccccc2)c(-c2ccccc2)n(C)c1=O	16	0	-3	-25	-6	9
Cc1ccc(C(=O)Nc2cccc3[nH]c(C(F)(F)F)nc23)cc1	-1	17*	1	0	-10	5
COc1ccc(NC(=O)c2ccc(COc3ccccc3Br)o2)c(OC)c1	-6	1	-1	36	-14	16
COCCCNc1nc(N)c([N+](=O)[O-])c(Nc2ccccc2OC)n1	5	20*	11	11	-18	10
N#CCSc1nnc(-c2sc3ccccc3c2Cl)o1	-9	2	-6	25	-10	5
O=c1onc(-c2ccc(Cl)cc2)n1Cc1ccc(F)cc1	-10	0	-10	19	-9	8
S=c1nc(NCCc2ccccc2Cl)c2ccccc2[nH]1	-4	12	0	5	13	-10
O=C(c1ccccc1Oc1ccc([N+](=O)[O-])cc1)N1CCOCC1	25*	0	-4	-12	-5	9
CC(CN1CCCCC1)OC(=O)C1c2ccccc2Oc2ccccc21 (centres undefined)	-4	0	-4	5	87*	-21
Fc1c(CSC(=S)N2CCOCC2)cccc1CSC(=S)N1CCOCC1	-3	16*	3	12	1	4
CC(=O)c1ccc(NC(=S)NCCc2cccc(Cl)c2)cc1	6	15*	15	-15	30	-14

Bioassay records deposited in PubChem by The Scripps Research Institute Molecular Screening Center.
